Compound activity deposited in PubChem by several laboratories.
tim10-1 inh: growth inhibitors of tim10-1 mutant yeast; S. cerevisiae tim10-1 ts strain growth, BacTiter-Glo, 24 h; 330,000 compounds, 2.2% hits; AID 463190; inhibition, % at 20 µM;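 active = inhibition of at least 40%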;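 also: mutant grown at 25 °C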
PfHsp90 yeast 2: inhibits growth of yeast expressing Plasmodium falciparum Hsp90; 310,000 compounds, 0.32% hits; AID 504621; inhibition, % at 9.4 µM; S. cerevisiae expressing PfHsp90, BacTiter-Glo ATP, 48 h; yeast lacking PDR1 and PDR3 efflux regulators;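 active = every replicate shows inhibition above about 80%, whatever the replicate mean, limit read from the data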
TIM10 inh: growth inhibitors of TIM10 yeast strain; AID 463195; inhibition, % at 10 µM; 330,000 compounds, 1.4% hits; S. cerevisiae TIM10 strain growth, BacTiter-Glo luminescence, 24 h;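 active = inhibition of 40% or more at the single tested concentration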;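 also: wild-type TIM10 isogenic control strain grown at permissive 25 °C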
NLRP3 yeast inh: NALP3 inhibition in yeast; Yeast reconstituted NLRP3/ASC/caspase-1, beta-gal luminescence, 24 h; inhibition, % at 10 µM; 330,000 compounds, 0.39% hits; AID 2825;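 active = inhibition of 50% or more; inactive = inhibition below 50%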
tim23-1 inh: inhibits growth of tim23-1 mutant yeast. S. cerevisiae tim23-1 growth, BacTiter-Glo luminescence, 24 h. inhibition, % at 20 µM. 330,000 compounds, 1.3% hits;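 active = growth inhibition of the mutant yeast at or above 50%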;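 also: temperature-sensitive mutant grown at 25 °C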
tim10-1 confirm: confirmation of tim10-1 mutant yeast growth inhibitors | S. cerevisiae tim10-1 ts strain growth, BacTiter-Glo, 24 h | inhibition, % at 20 µM | 7,400 compounds, 56% hits | shares compounds with tim10-1 inh;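 active = inhibition of yeast growth at or above a set limit in either of two repeat tests at 20 µM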;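 also: tim10-1 mutant grown at permissive 25 °C to find synthetic lethal compounds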
TIM10 conf: TIM10 yeast growth inhibition, confirmed. shares compounds with TIM10 inh. S. cerevisiae tim10 strain growth, BacTiter-Glo luminescence, 24 h. inhibition, % at 10 µM. 4,600 compounds, 63% hits. AID 463215;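 active = inhibition of yeast growth at or above a set limit in either of two replicates at 10 µM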; also: this counterscreen used the strain with wild-type TIM10
Numbers stand for hits; 0 = inactive; - = not tested or not shown. The list is not random: actives were taken first. Their share in the collection is about 3.7%.

SMILES	tim10-1 inh	PfHsp90 yeast 2	TIM10 inh	NLRP3 yeast inh	tim23-1 inh	tim10-1 confirm	TIM10 conf
Cc1ccc2cc(C)c(N3CCN(c4ccccn4)CC3)nc2c1	53	0	43	0	0	34	38
COc1ccccc1NC(=O)CSc1nnc(CNC(=O)COc2ccc(Cl)cc2)o1	0	0	0	0	0	-	-
Cc1ccc(-n2cnc3cc(NCc4cccs4)ccc32)cc1	56	0	63	0	0	57	64
COc1ccc(NC(=O)/C(C#N)=C/c2c(C)nn(-c3ccc(F)cc3)c2Cl)cc1OC	50.8	0	48.9	0	0	45.2	42.1
CN(C)CCCNS(=O)(=O)c1ccc(N2CCC(c3ccc(Cl)cc3)=N2)cc1	58.9	-	51.7	0	0	39.9	50.3
Cc1cc2ncn(-c3ncnc4sc5c(c34)CCC(C)C5)c2cc1C (centres undefined)	49.9	0	52.2	0	0	44.8	45.3
Cn1c(-c2ccsc2)c(-c2cccs2)c2cc(-c3ccc4cc[nH]c4c3)ccc21	0	0	0	0	0	-	-
Cc1ccc2nc(N3CCN(Cc4nnnn4Cc4ccccc4)CC3)c(C#N)cc2c1	57.9	0	51.0	0	0	53.9	0
COc1ccc(-c2cn3cc(C)ccc3n2)cc1OC	49.9	0	67.4	0	0	42.9	59.7
O=c1oc2ccccc2c(O)c1/C=C1\C=Nc2ccccc21	65	0	69	0	0	72	0
Cc1ccccc1NC1=C/C(=N\S(=O)(=O)c2cccs2)c2ccccc2C1=O	81.7	0	66.7	0	0	77.0	53.7
N#C/C(=N\Nc1ccc(F)cc1)C(=O)C1CC1	0	-	0	0	0	-	-
COc1cc(OC)cc(-c2sc3ccc(OC)cc3c2C#CC2(N)CCCCC2)c1	44	0	45	0	0	0	0
Cc1cc(C)c(C(=O)/C=C/c2cccc3ccccc23)c(=O)[nH]1	43	0	41	0	0	38	0
Cc1nc(N2CCC(C)CC2)c2oc3ccccc3c2n1	48.9	0	45.6	0	0	0	46.8
CCOC(=O)/C=C/C(=O)OCC(=O)Nc1ccc(OC)c(Cl)c1	53	0	44	0	0	41	36
COCCN(C(=O)COC(=O)CCOc1cc(C)ccc1C)c1c(N)n(Cc2ccccc2)c(=O)[nH]c1=O	-	0	-	-	-	-	-
CCOc1cc2c(cc1/C=C/c1noc(C)c1[N+](=O)[O-])OC(C)C2 (centres undefined)	0	0	0	0	0	-	-
S=c1[nH]nc(-c2ccc(Br)cc2)n1Cc1ccccc1	42.4	0	46.4	0	0	0	45.0
CCN(CC)Cc1cc2[nH]c3c4ccc(Cl)cc4ncc3c2cc1OC	57.1	0	68.0	0	0	50.0	35.0
Cc1ccc2nc(-c3ccccc3)c(CN3CCN(c4ccccc4F)CC3)n2c1	56	0	51	0	0	42	37
CCOC(=O)C1=CN(Cc2ccco2)S(=O)(=O)NC1c1ccc(C(F)(F)F)cc1 (centres undefined)	0	0	0	-	0	-	-
CCCCN(C(=O)c1cccc(S(=O)(=O)N2CCN(Cc3ccccc3)CC2)c1)c1ccccc1	0	0	0	0	0	-	-
CC(/C=N/NC(=O)CSc1ccccn1)=C\c1ccc(C(C)C)cc1	0	0	0	0	0	-	-
CCOC(=O)CSC1=NC(=O)/C(=C\c2ccc(OC(C)=O)cc2)S1	69.0	0	51.2	0	0	68.8	62.8
SMILES	tim10-1 inh	PfHsp90 yeast 2	TIM10 inh	NLRP3 yeast inh	tim23-1 inh	tim10-1 confirm	TIM10 conf
CCN(CC)Cc1cc(Nc2c3ccccc3nc3c4ccccc4n(C)c23)cc(CN(CC)CC)c1O	-	0	-	-	-	-	-
CCC1CCCCN1S(=O)(=O)c1ccc2c(c1)CCN2C(=O)C1CCC1 (centres undefined)	54.5	0	56.3	0	0	45.4	50.0
Cc1ccc(NC(=O)C2CCCN(c3ncnc4c3nc3n4CCCCC3)C2)cc1Cl (centres undefined)	0	0	0	0	0	-	-
FC(F)(F)Oc1ccc(NC(=S)Nc2ccc(OC(F)(F)F)cc2)cc1	50.0	0	57.0	0	0	62.4	70.5
CS(=O)(=O)c1ccc(C(=O)OCc2nnc(-c3ccc(Cl)cc3)o2)cc1[N+](=O)[O-]	59	-	51	0	0	56	41
COc1cccc(C(=O)OCC(=O)NCCC2=CCCCC2)c1	0	-	0	0	0	-	-
Cn1c(/C=C/c2ccc([N+](=O)[O-])o2)nc2ccccc2c1=O	77.0	98.4	76.8	0	0	58.2	0
c1nc(SSc2ncnc3nc[nH]c23)c2[nH]cnc2n1	-	0	-	-	-	-	-
CCn1c(/C=C/c2ccccc2)nc2ccccc21	0	0	0	0	0	-	-
COc1ccc(-c2csc3ncnc(N4CCN(C(=O)c5ccco5)CC4)c23)cc1	0	0	0	0	0	-	-
Oc1c(Cl)cccc1C=Nc1cc(C(F)(F)F)ccc1N1CCCC1	0	0	0	0	0	-	-
COC(=O)c1ccc(NC(=O)C(OC)c2ccccc2)cc1 (centres undefined)	0	0	0	0	0	-	-
Cn1c(O)c(N=NC(=O)C2COc3ccccc3O2)c2ccccc21 (centres undefined)	0	0	0	0	0	-	-
CC(C)c1ccc(/C=C/C(=O)n2nnc3ccccc32)cc1	55	0	50	0	0	52	48
Cc1cc2ncn(-c3ncnc4scc(-c5ccccc5)c34)c2cc1C	49.6	0	41.4	0	0	44.8	36.8
C=CCc1cccc(/C=N/NC(=O)CNc2ccccc2OC)c1O	47.0	0	96.7	0	0	0	46.8
Cc1ccc(-n2nnnc2-c2cccc(C)c2)cc1	0	0	0	0	0	-	-
CCC(=O)N1CCc2cc(S(=O)(=O)N3CCN(c4ccccn4)CC3)ccc21	43	0	44	0	0	37	0
O=C(c1cnn2c(-c3ccccc3)cc(-c3ccccc3)nc12)N1CCN(Cc2ccccc2)CC1	0	0	0	0	0	-	-
CCN1CCN(c2cc(N3CCc4ccccc4C3)c(F)cc2[N+](=O)[O-])CC1	41.1	0	41.3	0	0	31.8	0
Cc1nn(C)c(C)c1NC(=O)Nc1ccc(Cl)c(Cl)c1	60.2	0	40.2	0	0	57.8	0
Cc1cc(/C(N)=N/OC(=O)c2ccccc2Cl)no1	0	0	0	0	0	-	-
O=C(/C=C/c1ccc(-c2ccccc2)o1)c1ccccc1	0	0	54.1	0	0	58.6	47.5
O=C1CSCC(=O)N1c1ncc(C(F)(F)F)cc1Cl	0	0	0	0	0	-	-
CC(C)(C)NC(=O)N1CCN(S(=O)(=O)c2ccc3c(c2)CCC3)CC1	0	0	0	0	0	-	-
O=C(c1cc(COc2ccc(F)cc2Cl)on1)N1CCC(OCc2cccnc2)CC1	53	0	52	0	0	48	52
CN(c1ccccc1)c1nccc(=O)[nH]1	0	0	0	0	0	-	-
CC1CCN(C2=NC(=O)/C(=C/c3cccc(O)c3)S2)CC1	0	0	0	0	0	-	-
Cc1ccc(Oc2ccccc2NC(=O)CN2C(=O)NC3(CCCC3)C2=O)cc1	0	0	0	0	0	-	-
